# Measurements taken from article PMC11062922 (Nature Chemical Biology, 2023).
# Like-named read-outs stand apart in the source and are kept apart here.
# Columns and labels:
# MARK3 = conditions: read-out: apparent Kd, n = 1
# MARK4 = conditions: read-out: apparent Kd, n = 1
# [1] = compound concentrations:100 nM and 1000 nM (sheet 'Lestaurtinib' of Supplementary Table 1),run:Lestaurtinib_02473_R3,Plate:MR010
# [2] = compound concentrations:100 nM and 1000 nM (sheet 'Lestaurtinib' of Supplementary Table 1),run:Lestaurtinib_02482_R2,Plate:MR011
# [3] = compound concentrations:100 nM and 1000 nM (sheet 'Lestaurtinib' of Supplementary Table 1),run:Lestaurtinib_02482_R3,Plate:MR011
# [4] = compound concentrations:100 nM and 1000 nM (sheet 'Lestaurtinib' of Supplementary Table 1),run:Lestaurtinib_02487_R1,Plate:MR012
# [5] = compound concentrations:100 nM and 1000 nM (sheet 'Lestaurtinib' of Supplementary Table 1),run:Lestaurtinib_02487_R2,Plate:MR012
# [6] = compound concentrations:100 nM and 1000 nM (sheet 'Lestaurtinib' of Supplementary Table 1),run:Lestaurtinib_02496_R2,Plate:MR013
# [7] = compound concentrations:100 nM and 1000 nM (sheet 'Lestaurtinib' of Supplementary Table 1),run:Lestaurtinib_02496_R3,Plate:MR013
# [8] = compound concentrations:100 nM and 1000 nM (sheet 'Lestaurtinib' of Supplementary Table 1),run:Lestaurtinib_02566_R1,Plate:MR014
# [9] = compound concentrations:100 nM and 1000 nM (sheet 'Lestaurtinib' of Supplementary Table 1),run:Lestaurtinib_02572_R1,Plate:MR015
# [10] = compound concentrations:100 nM and 1000 nM (sheet 'Lestaurtinib' of Supplementary Table 1),run:Lestaurtinib_02577_R1,Plate:MR016
# [11] = compound concentrations:100 nM and 1000 nM (sheet 'Lestaurtinib' of Supplementary Table 1),run:Lestaurtinib_02577_R3,Plate:MR016
# [12] = compound concentrations:100 nM and 1000 nM (sheet 'Lestaurtinib' of Supplementary Table 1),run:Lestaurtinib_02584_R3,Plate:MR017
# [13] = compound concentrations:100 nM and 1000 nM (sheet 'Lestaurtinib' of Supplementary Table 1),run:Lestaurtinib_02606_R3,Plate:MR019
# [14] = compound concentrations:100 nM and 1000 nM (sheet 'Lestaurtinib' of Supplementary Table 1),run:Lestaurtinib_02624_R2,Plate:MR020
substance,measurement,setting,value
Lestaurtinib,potency estimated from few doses,"MARK3; compound concentrations:100 nM and 1000 nM (sheet 'Lestaurtinib' of Supplementary Table 1),run:Lestaurtinib_02443_R3,Plate:MR009",217 nM
same,potency estimated from few doses,MARK3; [1],98.5 nM
same,potency estimated from few doses,MARK3; [2],158 nM
same,potency estimated from few doses,MARK3; [3],140 nM
same,potency estimated from few doses,MARK3; [4],153 nM
same,potency estimated from few doses,MARK3; [5],200 nM
same,potency estimated from few doses,"MARK3; compound concentrations:100 nM and 1000 nM (sheet 'Lestaurtinib' of Supplementary Table 1),run:Lestaurtinib_02487_R3,Plate:MR012",172 nM
same,potency estimated from few doses,MARK3; [6],153 nM
same,potency estimated from few doses,MARK3; [7],146 nM
same,potency estimated from few doses,MARK3; [8],140 nM
same,potency estimated from few doses,MARK3; [9],140 nM
same,potency estimated from few doses,"MARK3; compound concentrations:100 nM and 1000 nM (sheet 'Lestaurtinib' of Supplementary Table 1),run:Lestaurtinib_02572_R2,Plate:MR015",162 nM
same,potency estimated from few doses,MARK3; [10],158 nM
same,potency estimated from few doses,"MARK3; compound concentrations:100 nM and 1000 nM (sheet 'Lestaurtinib' of Supplementary Table 1),run:Lestaurtinib_02577_R2,Plate:MR016",224 nM
same,potency estimated from few doses,MARK3; [11],259 nM
same,potency estimated from few doses,MARK3; [12],211 nM
same,potency estimated from few doses,"MARK3; compound concentrations:100 nM and 1000 nM (sheet 'Lestaurtinib' of Supplementary Table 1),run:Lestaurtinib_02601_R2,Plate:MR018",184 nM
same,potency estimated from few doses,"MARK3; compound concentrations:100 nM and 1000 nM (sheet 'Lestaurtinib' of Supplementary Table 1),run:Lestaurtinib_02606_R2,Plate:MR019",131 nM
same,potency estimated from few doses,MARK3; [13],162 nM
same,potency estimated from few doses,"MARK3; compound concentrations:100 nM and 1000 nM (sheet 'Lestaurtinib' of Supplementary Table 1),run:Lestaurtinib_02624_R1,Plate:MR020",146 nM
same,potency estimated from few doses,MARK3; [14],143 nM
same,potency estimated from few doses,"MARK3; compound concentrations:100 nM and 1000 nM (sheet 'Lestaurtinib' of Supplementary Table 1),run:Lestaurtinib_02724_R1,Plate:MR021",157 nM
same,potency estimated from few doses,"MARK3; compound concentrations:100 nM and 1000 nM (sheet 'Lestaurtinib' of Supplementary Table 1),run:Lestaurtinib_02724_R2,Plate:MR021",180 nM
same,potency estimated from few doses,"MARK3; compound concentrations:100 nM and 1000 nM (sheet 'Lestaurtinib' of Supplementary Table 1),run:Lestaurtinib_02724_R3,Plate:MR021",163 nM
same,potency estimated from few doses,"MARK3; compound concentrations:100 nM and 1000 nM (sheet 'Lestaurtinib' of Supplementary Table 1),run:Lestaurtinib_02752_R3,Plate:MR025",189 nM
same,potency estimated from few doses,"MARK3; compound concentrations:100 nM and 1000 nM (sheet 'Lestaurtinib' of Supplementary Table 1),run:Lestaurtinib_02765_R3,Plate:MR026",143 nM
same,potency estimated from few doses,"MARK3; compound concentrations:100 nM and 1000 nM (sheet 'Lestaurtinib' of Supplementary Table 1),run:Lestaurtinib_02766_R3,Plate:MR027",137 nM
same,potency estimated from few doses,"MARK3; compound concentrations:100 nM and 1000 nM (sheet 'Lestaurtinib' of Supplementary Table 1),run:Lestaurtinib_02768_R3,Plate:MR028",136 nM
same,potency estimated from few doses,"MARK3; compound concentrations:100 nM and 1000 nM (sheet 'Lestaurtinib' of Supplementary Table 1),run:Lestaurtinib_02795_R1,Plate:MR022",154 nM
same,potency estimated from few doses,"MARK3; compound concentrations:100 nM and 1000 nM (sheet 'Lestaurtinib' of Supplementary Table 1),run:Lestaurtinib_02795_R2,Plate:MR022",141 nM
same,potency estimated from few doses,"MARK3; compound concentrations:100 nM and 1000 nM (sheet 'Lestaurtinib' of Supplementary Table 1),run:Lestaurtinib_02795_R3,Plate:MR022",268 nM
same,potency estimated from few doses,"MARK3; compound concentrations:100 nM and 1000 nM (sheet 'Lestaurtinib' of Supplementary Table 1),run:Lestaurtinib_02896_R1,Plate:MR030",142 nM
same,potency estimated from few doses,"MARK3; compound concentrations:100 nM and 1000 nM (sheet 'Lestaurtinib' of Supplementary Table 1),run:Lestaurtinib_02896_R3,Plate:MR030",159 nM
same,potency estimated from few doses,"MARK3; compound concentrations:100 nM and 1000 nM (sheet 'Lestaurtinib' of Supplementary Table 1),run:Lestaurtinib_03172_R1,Plate:MR031",161 nM
same,potency estimated from few doses,"MARK3; compound concentrations:100 nM and 1000 nM (sheet 'Lestaurtinib' of Supplementary Table 1),run:Lestaurtinib_03172_R2,Plate:MR031",207 nM
same,potency estimated from few doses,"MARK3; compound concentrations:100 nM and 1000 nM (sheet 'Lestaurtinib' of Supplementary Table 1),run:Lestaurtinib_03172_R3,Plate:MR031",146 nM
same,potency estimated from few doses,"MARK3; compound concentrations:100 nM and 1000 nM (sheet 'Lestaurtinib' of Supplementary Table 1),run:Lestaurtinib_03260_R1,Plate:MR033",381 nM
same,potency estimated from few doses,"MARK3; compound concentrations:100 nM and 1000 nM (sheet 'Lestaurtinib' of Supplementary Table 1),run:Lestaurtinib_03260_R2,Plate:MR033",379 nM
same,potency estimated from few doses,"MARK3; compound concentrations:100 nM and 1000 nM (sheet 'Lestaurtinib' of Supplementary Table 1),run:Lestaurtinib_03260_R3,Plate:MR033",184 nM
same,potency estimated from few doses,"MARK4; compound concentrations:100 nM and 1000 nM (sheet 'Lestaurtinib' of Supplementary Table 1),run:Lestaurtinib_02339_R2,Plate:MR001",165 nM
same,potency estimated from few doses,"MARK4; compound concentrations:100 nM and 1000 nM (sheet 'Lestaurtinib' of Supplementary Table 1),run:Lestaurtinib_02339_R3,Plate:MR001",385 nM
same,potency estimated from few doses,"MARK4; compound concentrations:100 nM and 1000 nM (sheet 'Lestaurtinib' of Supplementary Table 1),run:Lestaurtinib_02364_R1,Plate:MR002",73 nM
same,potency estimated from few doses,"MARK4; compound concentrations:100 nM and 1000 nM (sheet 'Lestaurtinib' of Supplementary Table 1),run:Lestaurtinib_02367_R2,Plate:MR003",79.7 nM
same,potency estimated from few doses,"MARK4; compound concentrations:100 nM and 1000 nM (sheet 'Lestaurtinib' of Supplementary Table 1),run:Lestaurtinib_02367_R3,Plate:MR003",85.1 nM
same,potency estimated from few doses,"MARK4; compound concentrations:100 nM and 1000 nM (sheet 'Lestaurtinib' of Supplementary Table 1),run:Lestaurtinib_02381_R3,Plate:MR004",209 nM
same,potency estimated from few doses,"MARK4; compound concentrations:100 nM and 1000 nM (sheet 'Lestaurtinib' of Supplementary Table 1),run:Lestaurtinib_02422_R1,Plate:MR006",74.8 nM
same,potency estimated from few doses,"MARK4; compound concentrations:100 nM and 1000 nM (sheet 'Lestaurtinib' of Supplementary Table 1),run:Lestaurtinib_02422_R3,Plate:MR006",86.4 nM
same,potency estimated from few doses,"MARK4; compound concentrations:100 nM and 1000 nM (sheet 'Lestaurtinib' of Supplementary Table 1),run:Lestaurtinib_02437_R1,Plate:MR007",974 nM
same,potency estimated from few doses,"MARK4; compound concentrations:100 nM and 1000 nM (sheet 'Lestaurtinib' of Supplementary Table 1),run:Lestaurtinib_02438_R3,Plate:MR008",83.1 nM
same,potency estimated from few doses,"MARK4; compound concentrations:100 nM and 1000 nM (sheet 'Lestaurtinib' of Supplementary Table 1),run:Lestaurtinib_02443_R2,Plate:MR009",93.4 nM
same,potency estimated from few doses,"MARK4; compound concentrations:100 nM and 1000 nM (sheet 'Lestaurtinib' of Supplementary Table 1),run:Lestaurtinib_02473_R1,Plate:MR010",84.5 nM
same,potency estimated from few doses,MARK4; [1],59.7 nM
same,potency estimated from few doses,MARK4; [2],86.4 nM
same,potency estimated from few doses,MARK4; [3],83.9 nM
same,potency estimated from few doses,MARK4; [4],703 nM
same,potency estimated from few doses,MARK4; [5],162 nM
same,potency estimated from few doses,MARK4; [6],83.9 nM
same,potency estimated from few doses,MARK4; [7],668 nM
same,potency estimated from few doses,MARK4; [8],708 nM
same,potency estimated from few doses,"MARK4; compound concentrations:100 nM and 1000 nM (sheet 'Lestaurtinib' of Supplementary Table 1),run:Lestaurtinib_02566_R2,Plate:MR014",36.8 nM
same,potency estimated from few doses,"MARK4; compound concentrations:100 nM and 1000 nM (sheet 'Lestaurtinib' of Supplementary Table 1),run:Lestaurtinib_02566_R3,Plate:MR014",497 nM
same,potency estimated from few doses,MARK4; [9],115 nM
same,potency estimated from few doses,MARK4; [10],141 nM
same,potency estimated from few doses,MARK4; [11],199 nM
same,potency estimated from few doses,"MARK4; compound concentrations:100 nM and 1000 nM (sheet 'Lestaurtinib' of Supplementary Table 1),run:Lestaurtinib_02584_R1,Plate:MR017",85.5 nM
same,potency estimated from few doses,"MARK4; compound concentrations:100 nM and 1000 nM (sheet 'Lestaurtinib' of Supplementary Table 1),run:Lestaurtinib_02584_R2,Plate:MR017",74.7 nM
same,potency estimated from few doses,MARK4; [12],80.1 nM
same,potency estimated from few doses,"MARK4; compound concentrations:100 nM and 1000 nM (sheet 'Lestaurtinib' of Supplementary Table 1),run:Lestaurtinib_02601_R1,Plate:MR018",90.9 nM
same,potency estimated from few doses,"MARK4; compound concentrations:100 nM and 1000 nM (sheet 'Lestaurtinib' of Supplementary Table 1),run:Lestaurtinib_02601_R3,Plate:MR018",93.4 nM
same,potency estimated from few doses,MARK4; [13],115 nM
same,potency estimated from few doses,MARK4; [14],84.3 nM
same,potency estimated from few doses,"MARK4; compound concentrations:100 nM and 1000 nM (sheet 'Lestaurtinib' of Supplementary Table 1),run:Lestaurtinib_02624_R3,Plate:MR020",78.4 nM
